The record followed here is PubChem BioAssay (NCATS).

The source made the active and inactive calls. Calls come from the whole dose curve; as a rule, active = well fitted curve in the direction sought with a large enough effect; inconclusive = small, poorly fitted or top-dose-only effect, or another doubt; inactive = no such curve, though single readings can be large or run the other way.

For the first experiment, the target named is T1, Hexokinase-4 (Homo sapiens) + Glucokinase regulatory protein (Homo sapiens) (UniProt P35557+Q14397). In words: qHTS assay for inhibitors of recombinant human GCK-GKRP interaction: ADP-Glo assay (AID 743206).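 Note: plate controls were DMSO plus enzyme for no effect and no enzyme for full effect.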 To be noted: ADP-Glo luminescence, 60 min, 0% = vehicle-only wells with enzyme present; series mostly up to 76.9 µM; activity, positive = activation: at the top concentration. A digest of the protocol: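 GST-GCK and FLAG-GKRP (15 nM each in the dispensed mix, with 2 uM S6P) react with 0.4 mM ATP and 5 mM glucose (final) in Hepes pH 7.6 for 60 min at room temperature. ADP is measured by ADP-Glo luminescence.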
T1 sequence (P35557 whole entry, looked up): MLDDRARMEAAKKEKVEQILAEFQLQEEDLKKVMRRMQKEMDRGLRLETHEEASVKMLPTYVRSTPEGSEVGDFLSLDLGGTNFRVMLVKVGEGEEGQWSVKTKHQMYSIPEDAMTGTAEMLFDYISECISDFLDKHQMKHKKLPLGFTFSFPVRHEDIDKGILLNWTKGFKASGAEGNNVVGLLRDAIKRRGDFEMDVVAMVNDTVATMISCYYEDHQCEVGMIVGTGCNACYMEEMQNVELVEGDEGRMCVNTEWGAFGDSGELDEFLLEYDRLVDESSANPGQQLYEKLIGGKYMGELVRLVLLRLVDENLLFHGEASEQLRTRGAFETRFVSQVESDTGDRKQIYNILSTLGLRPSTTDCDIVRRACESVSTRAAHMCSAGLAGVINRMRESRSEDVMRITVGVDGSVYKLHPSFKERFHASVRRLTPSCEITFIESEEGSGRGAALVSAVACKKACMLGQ
T1 sequence (Q14397 whole entry, looked up): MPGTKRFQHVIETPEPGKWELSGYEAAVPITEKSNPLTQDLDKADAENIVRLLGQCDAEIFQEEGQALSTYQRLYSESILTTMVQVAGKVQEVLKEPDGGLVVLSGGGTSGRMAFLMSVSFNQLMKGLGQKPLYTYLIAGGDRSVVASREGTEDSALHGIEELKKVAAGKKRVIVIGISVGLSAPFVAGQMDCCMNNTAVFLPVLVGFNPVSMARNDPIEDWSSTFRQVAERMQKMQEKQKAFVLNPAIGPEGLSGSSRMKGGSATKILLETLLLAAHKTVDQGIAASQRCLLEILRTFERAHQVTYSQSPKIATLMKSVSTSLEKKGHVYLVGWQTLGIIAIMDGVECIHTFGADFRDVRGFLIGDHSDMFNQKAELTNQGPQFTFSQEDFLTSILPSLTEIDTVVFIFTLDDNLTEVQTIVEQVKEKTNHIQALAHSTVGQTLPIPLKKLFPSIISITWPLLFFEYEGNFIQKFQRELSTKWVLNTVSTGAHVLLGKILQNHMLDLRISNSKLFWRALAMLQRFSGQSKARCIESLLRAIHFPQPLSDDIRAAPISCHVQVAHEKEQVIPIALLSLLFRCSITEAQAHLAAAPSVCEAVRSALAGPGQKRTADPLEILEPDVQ
In the case of `CCO/C([O-])=N/c1c[n+](N2CCOCC2)no1`, the “activity, positive = activation” value was 6.14% (inactive).

On to `C(=C\c1ccccc1)/CN1CCN(C(c2ccccc2)c2ccccc2)CC1`, for which the “activity, positive = activation” value was 0.184% (inactive).

In the case of `CCCN(CCC)C(=O)C(CCC(=O)O)NC(=O)c1ccccc1` (stereo not given), the “activity, positive = activation” value was 3.92% (inactive).

Turning to `COCCCC/C(=N\OCCN)c1ccc(C(F)(F)F)cc1`, the “activity, positive = activation” value was 5.45% (inactive).

On to `Cc1ccc(Cl)c(Nc2ccccc2C(=O)O)c1Cl`, for which the “activity, positive = activation” value was 5.19% (inactive).

In the case of `C[N+](C)(C)CCOC(N)=O`, the “activity, positive = activation” value was 4.75% (inactive).

With `OCCN1CCN(CCCN2c3ccccc3C=Cc3ccccc32)CC1`, the “activity, positive = activation” value was 0.849% (inactive).

For `CCNC(=O)N1CCN(CCCC(c2ccc(F)cc2)c2ccc(F)cc2)CC1`, the “activity, positive = activation” value is 1.74% (inactive).

Regarding `CCCCCN(CCCCC)C(=O)C(CCC(=O)O)NC(=O)c1ccc(Cl)c(Cl)c1` (stereo not given), the “activity, positive = activation” value was 3.16% (inactive).

In the case of `CNCCC(Oc1ccccc1OC)c1ccccc1` (stereo not given), the “activity, positive = activation” value is 5.1% (inactive).

Consider `COc1cc(C(=O)OCCCN2CCCN(CCCOC(=O)c3cc(OC)c(OC)c(OC)c3)CC2)cc(OC)c1OC`, for which the “activity, positive = activation” value was 1.28% (inactive).

Regarding `CN(C)CCCN1c2ccccc2Sc2ccccc21`, the “activity, positive = activation” value was -3.07% (inactive).

In the case of `CCc1cccc(N(C)C(N)=Nc2cccc3ccccc23)c1`, the “activity, positive = activation” value was -2.26% (inactive).

In the case of `CN1CCN(C2=Nc3ccccc3Oc3ccc(Cl)cc32)CC1`, the “activity, positive = activation” value is -4.75% (inactive).

Turning to `CC(C)(C)NCC(O)c1cc(O)cc(O)c1` (stereo not given), the “activity, positive = activation” value was 4.83% (inactive).

Regarding `CCN(CC)CCNC(=O)c1cc(S(C)(=O)=O)ccc1OC`, the “activity, positive = activation” value is 0.857% (inactive).

Regarding `O=C(CCCN1CCC(O)(c2cccc(C(F)(F)F)c2)CC1)c1ccc(F)cc1`, the “activity, positive = activation” value is 2.76% (inactive).

On to `COc1ccc(CCN(C)CCCC(C#N)(c2cc(OC)c(OC)c(OC)c2)C(C)C)cc1OC` (stereo not given), for which the “activity, positive = activation” value is 0.69% (inactive).

In the case of `Cc1nc2c([nH]1)c(=O)n(C)c(=O)n2Cc1ccco1`, the “activity, positive = activation” value is 0.647% (inactive).

For the molecule `CC(C(=O)O)c1ccc(CC2CCCC2=O)cc1` (stereo not given), the “activity, positive = activation” value is 3.24% (inactive).

Regarding `CC(=O)Oc1cc(C(C)C)c(OCCN(C)C)cc1C`, the “activity, positive = activation” value is 2.71% (inactive).

Regarding `C[n+]1cc2c3c(ccc2c2ccc4cc5c(cc4c21)OCO5)OCO3`, the “activity, positive = activation” value was -2.85% (inactive).

Consider `NC(N)=N/N=C/c1c(Cl)cccc1Cl`, for which the “activity, positive = activation” value is -0.0096% (inactive).

`CCOC(=O)C1=C(C)NC(C)=C(C(=O)OC)C1c1cccc([N+](=O)[O-])c1` (stereo not given): the “activity, positive = activation” value was 1.52% (inactive).

As to `CN(C)C/C=C(/c1ccc(Br)cc1)c1cccnc1`, the “activity, positive = activation” value was -2.96% (inactive).

Consider `CN(C)CCOC(=O)COc1ccc(Cl)cc1`, for which the “activity, positive = activation” value is -2.1% (inactive).

As for `CCCN(CCC)CCc1cccc2c1CC(=O)N2`, the “activity, positive = activation” value is -0.239% (inactive).

For the molecule `CCCC(C(=O)OCCN(CC)CC)(c1ccccc1)c1ccccc1`, the “activity, positive = activation” value was 4.94% (inactive).

In the case of `CN(C)CC/C=C1\c2ccccc2COc2ccccc21`, the “activity, positive = activation” value is 1.44% (inactive).

For `Cc1nc2sccn2c(=O)c1CCN1CCC(=C(c2ccc(F)cc2)c2ccc(F)cc2)CC1`, the “activity, positive = activation” value was 3.51% (inactive).

As to `NC(=O)c1cn(Cc2c(F)cccc2F)nn1`, the “activity, positive = activation” value was 0.273% (inactive).

Take `C[N+](C)(C)CCOC(=O)CCC(=O)OCC[N+](C)(C)C`: the “activity, positive = activation” value is -0.0106% (inactive).

Take `O=C(O)CP(=O)(O)O`: the “activity, positive = activation” value is 3.34% (inactive).

Consider `Cc1nnc(SCC2=C(C(=O)O)N3C(=O)[C@@H](NC(=O)Cn4cnnn4)[C@H]3SC2)s1`, for which the “activity, positive = activation” value is 3.88% (inactive).

On to `Nc1c2c(nc3ccccc13)CCCC2O` (stereo not given), for which the “activity, positive = activation” value is 3.22% (inactive).

A further experiment concerns the target T1, Hexokinase-4 (Homo sapiens) + Glucokinase regulatory protein (Homo sapiens). In words: qHTS assay for inhibitors of recombinant human GCK-GKRP interaction: HTRF assay (AID 743207).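 Note: 0% = DMSO with GCK present and -100% = DMSO wells lacking GCK.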 To be noted: recombinant GCK-GKRP HTRF binding, 60 min, with sorbitol-6-phosphate; series mostly up to 57.5 µM; activity change, negative = inhibition: at the top concentration. The procedure, abridged:
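5 nM GST-GCK + 5 nM FLAG-GKRP + 2 uM S6P, pH 7.1 buffer (25 mM Hepes, 2 mM MgCl2, 25 mM KCl, 1 mM DTT, Tween/BSA); pin-transferred cpd; anti-FLAG XL665/anti-GST K; 60 min RT; HTRF.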
In general terms: In qHTS, concentration-response curves come from the screen itself.
As to `CCO/C([O-])=N/c1c[n+](N2CCOCC2)no1`, the “activity change, negative = inhibition” value was -16.4% (inactive).

In the case of `C(=C\c1ccccc1)/CN1CCN(C(c2ccccc2)c2ccccc2)CC1`, the “activity change, negative = inhibition” value was -7.05% (inactive).

Consider `CCCN(CCC)C(=O)C(CCC(=O)O)NC(=O)c1ccccc1` (stereo not given), for which the “activity change, negative = inhibition” value was 10.1% (inactive).

Consider `COCCCC/C(=N\OCCN)c1ccc(C(F)(F)F)cc1`, for which the “activity change, negative = inhibition” value was 6.85% (inactive).

Take `Cc1ccc(Cl)c(Nc2ccccc2C(=O)O)c1Cl`: the “activity change, negative = inhibition” value was -4.44% (inactive).

As to `C[N+](C)(C)CCOC(N)=O`, the “activity change, negative = inhibition” value was -6.15% (inactive).

Consider `OCCN1CCN(CCCN2c3ccccc3C=Cc3ccccc32)CC1`, for which the “activity change, negative = inhibition” value was 2.36% (inactive).

As for `CCNC(=O)N1CCN(CCCC(c2ccc(F)cc2)c2ccc(F)cc2)CC1`, the “activity change, negative = inhibition” value is -4.57% (inactive).

With `CCCCCN(CCCCC)C(=O)C(CCC(=O)O)NC(=O)c1ccc(Cl)c(Cl)c1` (stereo not given), the “activity change, negative = inhibition” value was 12.9% (inactive).

`CNCCC(Oc1ccccc1OC)c1ccccc1` (stereo not given): the “activity change, negative = inhibition” value was 6.96% (inactive).

For `COc1cc(C(=O)OCCCN2CCCN(CCCOC(=O)c3cc(OC)c(OC)c(OC)c3)CC2)cc(OC)c1OC`, the “activity change, negative = inhibition” value was -6.1% (inactive).

As for `CN(C)CCCN1c2ccccc2Sc2ccccc21`, the “activity change, negative = inhibition” value was 12.7% (inactive).

With `CCc1cccc(N(C)C(N)=Nc2cccc3ccccc23)c1`, the “activity change, negative = inhibition” value was -2.81% (inactive).

On to `CN1CCN(C2=Nc3ccccc3Oc3ccc(Cl)cc32)CC1`, for which the “activity change, negative = inhibition” value was -7.87% (inactive).

In the case of `CC(C)(C)NCC(O)c1cc(O)cc(O)c1` (stereo not given), the “activity change, negative = inhibition” value was 4.44% (inactive).

In the case of `CCN(CC)CCNC(=O)c1cc(S(C)(=O)=O)ccc1OC`, the “activity change, negative = inhibition” value was -11% (inactive).

Consider `O=C(CCCN1CCC(O)(c2cccc(C(F)(F)F)c2)CC1)c1ccc(F)cc1`, for which the “activity change, negative = inhibition” value was 11.5% (inactive).

On to `COc1ccc(CCN(C)CCCC(C#N)(c2cc(OC)c(OC)c(OC)c2)C(C)C)cc1OC` (stereo not given), for which the “activity change, negative = inhibition” value was 18.5% (inactive).

In the case of `Cc1nc2c([nH]1)c(=O)n(C)c(=O)n2Cc1ccco1`, the “activity change, negative = inhibition” value is -1.02% (inactive).

In the case of `CC(C(=O)O)c1ccc(CC2CCCC2=O)cc1` (stereo not given), the “activity change, negative = inhibition” value was -5.54% (inactive).

On to `CC(=O)Oc1cc(C(C)C)c(OCCN(C)C)cc1C`, for which the “activity change, negative = inhibition” value is 3.07% (inactive).

On to `C[n+]1cc2c3c(ccc2c2ccc4cc5c(cc4c21)OCO5)OCO3`, for which the “activity change, negative = inhibition” value was -4.1% (inactive).

For `NC(N)=N/N=C/c1c(Cl)cccc1Cl`, the “activity change, negative = inhibition” value was 0.302% (inactive).

For the molecule `CCOC(=O)C1=C(C)NC(C)=C(C(=O)OC)C1c1cccc([N+](=O)[O-])c1` (stereo not given), the “activity change, negative = inhibition” value was -0.76% (inactive).

Regarding `CN(C)C/C=C(/c1ccc(Br)cc1)c1cccnc1`, the “activity change, negative = inhibition” value is -2.27% (inactive).

In the case of `CN(C)CCOC(=O)COc1ccc(Cl)cc1`, the “activity change, negative = inhibition” value was 20% (inactive).

In the case of `CCCN(CCC)CCc1cccc2c1CC(=O)N2`, the “activity change, negative = inhibition” value was -3.81% (inactive).

With `CCCC(C(=O)OCCN(CC)CC)(c1ccccc1)c1ccccc1`, the “activity change, negative = inhibition” value is 11.2% (inactive).

In the case of `CN(C)CC/C=C1\c2ccccc2COc2ccccc21`, the “activity change, negative = inhibition” value was -8.84% (inactive).

As for `Cc1nc2sccn2c(=O)c1CCN1CCC(=C(c2ccc(F)cc2)c2ccc(F)cc2)CC1`, the “activity change, negative = inhibition” value is -8.17% (inactive).

`NC(=O)c1cn(Cc2c(F)cccc2F)nn1`: the “activity change, negative = inhibition” value was 11.1% (inactive).

With `C[N+](C)(C)CCOC(=O)CCC(=O)OCC[N+](C)(C)C`, the “activity change, negative = inhibition” value was 6.57% (inactive).

Turning to `O=C(O)CP(=O)(O)O`, the “activity change, negative = inhibition” value is -0.964% (inactive).

`Cc1nnc(SCC2=C(C(=O)O)N3C(=O)[C@@H](NC(=O)Cn4cnnn4)[C@H]3SC2)s1`: the “activity change, negative = inhibition” value was -4.44% (inactive).

Turning to `Nc1c2c(nc3ccccc13)CCCC2O` (stereo not given), the “activity change, negative = inhibition” value is -1.49% (inactive).
